High-throughput results: PubChem BioAssay, several laboratories
Hits are enriched below; roughly 1.4% of the tested compounds scored in any of these assays.
MazF activator = increases E. coli MazEF RNase cleavage of RNA; P0AE70; FAM/BHQ RNA-DNA oligo cleavage fluorescence, 5 h; activation, % at 20 µM; hit rate 0.32% among 350,000; AID 504720; in the data active = activation above about 50%
Target sequence (P0AE70 whole entry, looked up): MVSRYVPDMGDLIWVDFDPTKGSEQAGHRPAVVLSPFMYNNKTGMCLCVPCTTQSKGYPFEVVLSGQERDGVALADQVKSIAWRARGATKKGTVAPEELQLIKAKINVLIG
VHR inh abs = blocks human VHR1 dual specificity phosphatase | AID 1654 | inhibition, % at 13.3 µM | hit rate 0.52% among 290,000 | P51452 | recombinant VHR phosphatase, pNPP absorbance; in the data active = inhibition above about 50%
Target sequence (P51452 whole entry, looked up): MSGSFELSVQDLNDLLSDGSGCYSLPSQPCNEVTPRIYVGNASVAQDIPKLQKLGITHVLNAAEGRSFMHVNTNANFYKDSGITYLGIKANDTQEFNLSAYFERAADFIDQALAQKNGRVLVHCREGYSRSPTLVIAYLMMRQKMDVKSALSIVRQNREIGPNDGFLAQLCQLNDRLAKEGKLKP
3CLpro inhibitor = SARS-CoV 3CLpro protease inhibition | P0C6X7 | recombinant SARS-CoV 3CLpro, quenched FRET peptide cleavage | inhibition, % at 6 µM | hit rate 0.14% among 290,000 | AID 1706; in the data active = inhibition above about 12%
CCHF vOTU inh-1 = blocks the CCHF virus ovarian tumor domain protease. CCHFV vOTU protease, Pep-AMC fluorescence. inhibition, % at 11.5 µM. hit rate 0.55% among 370,000. AID 651958; also: 0% = vehicle wells with enzyme and 100% = no enzyme wells
BJeLR viability = BJeLR cell viability loss | AID 1554 | inhibition, % (concentration not given with the values) | hit rate 0.17% among 300,000 | BJeLR (HRASV12) viability, CellTiter-Glo ATP luminescence, 48 h; in the data active = inhibition above about 50%
CCHF vOTU inh-2 = confirmation of CCHF virus vOTU protease inhibitors | AID 686976 | hit rate 17% among 1,900 | shares compounds with CCHF vOTU inh-1 | inhibition, % at 11.5 µM | Recombinant CCHFV vOTU, Pep-AMC fluorescence
An asterisk follows results filed as active; i = inactive; . = not tested or not shown; ! = repeats disagree. Rule as the data show it, unless noted: active = inhibition above about 30%; inactive = the rest.

SMILES | MazF activator | VHR inh abs | 3CLpro inhibitor | CCHF vOTU inh-1 | BJeLR viability | CCHF vOTU inh-2
CC(C)(c1ccccc1)c1ccc(OCCn2cnc3ccccc3c2=O)cc1 | 5 | 16 | 0 | 31* | 1 | 4
O=C(Cn1cc(COC(=O)c2c3ccccc3cc3ccccc23)nn1)c1ccc(O)cc1 | . | . | . | 34* | . | -23
C/C(=N\NC(=O)Cc1cccs1)c1ccco1 | . | . | . | -4 | . | .
Cc1ccccc1N1CCN(C(=O)CN2C(=O)CC(C)(C)S(=O)(=O)c3ccccc32)CC1 | . | . | . | 4 | . | .
C=C(C)Cn1c(SCC(=O)NN=Cc2c(O)ccc3ccccc23)nnc1-c1ccc(Br)cc1 | . | . | . | 12 | . | .
CCOc1cc(/C=C2\C(=O)N(CCC#N)N=C2C)ccc1OCC(N)=O | 4 | -3 | 1 | 44* | 4 | -24
COc1ccc(O)c(C2=Nc3ccccc3N=C(c3ccco3)C2)c1 | 20 | -15 | 5 | 2 | 0 | .
CCOC(=O)c1sc(NC(=O)Nc2cccc(Cl)c2)cc1C | 16 | 11 | -1 | 30* | 3 | 0
CC(C)(C)c1cc(=O)n(-c2ccccc2)[nH]1 | -2 | -11 | -3 | 77* | . | -7
CN=c1sc2c(n1C)C(=O)c1ccccc1C2=O | 12 | . | . | 80* | . | 79*
Cc1ccc(-n2c(SCC(=O)Nc3ccc(Oc4ccccc4)cc3)nnc2-c2cccc(C)c2)cc1 | . | . | . | 6 | . | .
CCCCc1nnc(NC(=O)C2=COCCO2)s1 | 4 | -9 | -1 | 33* | 1 | -17
CCOc1ccccc1NC(=O)NNC(=O)CCn1nc(C)c([N+](=O)[O-])c1C | . | . | . | -4 | . | .
O=C1C(Cl)=C(NC(=O)c2ccccc2)C(=O)C(Cl)=C1NC(=O)c1ccccc1 | -2 | 30 | -4 | 97* | 5 | -8
Nc1ccc(N2CCCCC2)c2nonc12 | 5 | 16 | 6 | 111* | 1 | 34*
Cc1cccc(NS(=O)(=O)c2ccc3[nH]c(=O)cc(C(=O)OC(C)C(=O)Nc4ccc([N+](=O)[O-])cc4)c3c2)c1 (stereo not drawn) | 1 | 6 | 3 | 34* | -13 | -10
CC1=CC(c2ccccc2)n2nc(N3C(=O)CCC3=O)nc2N1 (stereo not drawn) | 8 | 0 | 3 | -110 | -26 | .
O=c1[nH]c2ccccc2c(O)c1SCCO | 4 | 25 | -6 | -5 | -5 | .
Cc1cccc(Cn2cc(COC(=O)N3CCCC3)nn2)c1 | . | . | . | -5 | . | .
CC(C)C[C@@H](CN1CCC[C@@H]1CN1C(=S)NC[C@@H]1Cc1ccccc1)N1C[C@H](Cc2ccc(O)cc2)N(CC2CCCCCC2)C1=S | . | . | . | 13 | . | .
Cc1nc2scc(C)n2c(=O)c1S(=O)(=O)Nc1ccc(OC(F)(F)F)cc1 | 1 | -4 | 2 | 40* | -6 | -4
CCC(C)NC(=O)CSc1nnc(-c2cc(OC)c(OC)c(OC)c2)o1 (stereo not drawn) | . | . | . | 6 | . | .
Cc1ccsc1C(=O)C1CCCN(Cc2cnc(N3CCOCC3)s2)C1 (stereo not drawn) | 5 | 32 | 2 | 0 | 11 | .
NC(=O)C1CCN(C2=C(NS(=O)(=O)c3ccc(Br)cc3)C(=O)c3ccccc3C2=O)CC1 | 5 | -24 | 6 | 39* | 9 | -2
Cc1nn(-c2ccc3ccccc3c2)c(=O)c2ccccc12 | -5 | 8 | 2 | -4 | 2 | .
SMILES | MazF activator | VHR inh abs | 3CLpro inhibitor | CCHF vOTU inh-1 | BJeLR viability | CCHF vOTU inh-2
Cc1ccccc1C(=O)N[C@H](C(=O)N1CCC[C@H]1C(=O)NCCc1ccccc1Cl)c1ccccc1 | . | . | . | -2 | . | .
CC(C)C[C@H](NC(=O)c1[nH]cnc1C(=O)N[C@@H](C)C(=O)OC(C)(C)C)C(=O)OC(C)(C)C | 0 | 0 | . | 30* | 12 | 32*
COc1ccccc1NC1=NCC(=O)N1Cc1ccccc1 | 8 | 18 | -5 | -2 | -5 | .
NS(=O)(=O)c1ccc(Nc2nc(-c3ccc(O)cc3)cs2)cc1 | 10 | -11 | -2 | 2 | 1 | .
CCOC(=O)Cc1nnc(Nc2cc(C)ccc2C)c2ccccc12 | 4 | 29 | 0 | 31* | 2 | 3
CCCCn1c(NS(=O)(=O)c2ccc(C)cc2)c(S(=O)(=O)c2ccccc2)c2nc3ccccc3nc21 | 1 | 18 | 3 | 90* | 3 | -60
COc1ccc(CNC(=O)c2c(C)oc3c2C(=O)c2ccccc2C3=O)cc1 | 4 | -4 | 0 | 54* | 11 | 48*
COc1ccccc1N(C)S(=O)(=O)c1ccc(C(=O)NNC(=O)c2ccccc2O)cc1 | -2 | . | . | 30* | . | -11
CCC(c1ccccc1)c1nnc(NC(=O)c2ccco2)s1 (stereo not drawn) | 6 | 25 | 3 | 12 | 0 | .
CC(C)CNC(=O)OCc1cn(Cc2cccc(F)c2F)nn1 | . | . | . | -5 | . | .
CCOc1cccc(CNc2ccc(O)cc2)c1OCc1ccccc1Cl | -7 | -16 | 1 | 44* | -7 | 3
Cc1c(Cc2ccccc2)c(=O)n2c([nH]c3ccccc32)c1C#N | -23 | -4 | 0 | -14 | 2 | .
Cc1ccc(S(=O)(=O)N2[C@@H](c3ccc(Cl)c(Cl)c3)C(C(=O)O)=C[C@H]2CC2CCCC2)cc1 | -2 | . | . | 34* | . | 18
CCCCN(CCCC)S(=O)(=O)c1ccc(NC(=O)c2ccc([N+](=O)[O-])cc2Cl)cc1 | -2 | -1 | 2 | 30* | -19 | -8
COC1=C(Nc2ccccc2OC)C(=O)c2ccccc2C1=O | 12 | 4 | 3 | 13 | 5 | .
CCC(=O)N1CCN(c2ccc(NC(=S)NC(=O)c3cc4ccccc4o3)cc2)CC1 | 11 | 0 | 0 | 34* | 6 | -9
CCOC(=O)Cn1cc(CN2C(C(=O)OC)CN(CCO)CCS2(=O)=O)nn1 (stereo not drawn) | . | . | . | -5 | . | .
COCC(=O)N[C@H]1C[C@@H]2O[C@@H](CO)CC[C@@H]2O[C@@H]1CCc1ccc(-c2ccccc2)cc1 | . | . | . | -5 | . | .
COC(=O)[C@H]1C[C@@]2(c3ccccc3)c3ccccc3N[C@H]2N1 | . | . | . | 1 | . | .
COC(=O)[C@]12C[C@H](CC(=O)N3CCCC3)C(=O)N(Cc3cccc4ccccc34)C1=C[C@H](COCc1ccccc1)O[C@@H]2C | . | . | . | 29 | . | .
CCOc1ccc(NC(=O)c2ccc3c(c2)OCCO3)cc1S(=O)(=O)N(CC)CC | -5 | . | . | 32* | . | -16
O=C(c1ccc(Br)cn1)N1CCC(Oc2cccnc2)CC1 | . | . | . | 6 | . | .
CCCCCCCCN1C(=O)[C@@H](CC(=O)NCCC(C)C)C[C@@]2(C(=O)OC)C1=C[C@H](C(C)C)O[C@@H]2C1CC1 | . | . | . | 35* | . | 17
Cc1ccc2nc(-c3ccc(NC(=O)CSc4nnc(-c5cccc(Cl)c5)n4Cc4ccco4)cc3)sc2c1 | . | . | . | -35 | . | .
CN(C)c1ccc(C(=O)/C=C/c2ccc(Br)cc2)cc1 | -32 | -6 | -2 | -5 | 6 | .
